Giardia FBPA inh – inhibitors of Giardia lamblia fructose-1,6-bisphosphate aldolase | Potency, µM (doses to about 59.6 µM), without a hit: at the top dose activity, negative = inhibition, actives largely listed as inhibitors | 0.71% of 290,000 active | purified Giardia FBPA | AID 2451 | A8B2U2; note: potency is the fitted concentration of half-maximal effect; % is set by controls: 0 for no effect and ±100 for the full control effect; nearly all actives have a fitted effect of over 55% in size
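Giardia FBPA (40 nM reagent) was preincubated 10 min at RT with compound (up to 57.5 uM final), then substrate plus GAPDH/TPI/NAD/arsenate coupling system with diaphorase/resazurin was added; resorufin fluorescence (525/598 nm) was read after 20 min.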
Shiga inhibitor – blocks Shiga toxin action in Vero cells; Vero cells, Shiga toxin protein synthesis inhibition reporter; AID 2315; 9.2% of 290,000 active; inhibition, % at 38.7 µM; in the data active = inhibition mostly above about 28%, no sharp cut-off; inactive = mostly below about 43%; note: 0% is about no effect
Tb PYK inh – blocks Trypanosoma brucei pyruvate kinase; Q57TT1; TbPYK enzyme, Kinase-Glo Plus ATP luminescence, 45 min; Potency, µM (doses to about 76.8 µM), for the others: top-dose activity, negative = inhibition, hits mostly inhibitors; 0.12% of 410,000 active; AID 624173; note: potency is the fitted concentration of half-maximal effect; % is set by controls: 0 for no effect and ±100 for the full control effect; nearly all actives have a fitted effect of over 50% in size
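T. brucei PYK with substrate was exposed to pin-transferred compounds across a concentration series, then started with 130 uM ADP (final). After 45 min at room temperature, Kinase-Glo Plus luminescence was read, normalized and curve-fitted.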
LmPK inhibitor – blocks Leishmania mexicana pyruvate kinase activity; Q27686; purified LmPK, Kinase-Glo ATP luminescence, 1 h; 0.37% of 290,000 active; Potency, µM (series often up to 57.5 µM), for inactives: at the highest dose activity change, negative = inhibition, hits mostly inhibitors; note: potency is the fitted concentration of half-maximal effect; % is set by controls: 0 for no effect and ±100 for the full control effect
Target sequence (Q27686 whole entry, looked up): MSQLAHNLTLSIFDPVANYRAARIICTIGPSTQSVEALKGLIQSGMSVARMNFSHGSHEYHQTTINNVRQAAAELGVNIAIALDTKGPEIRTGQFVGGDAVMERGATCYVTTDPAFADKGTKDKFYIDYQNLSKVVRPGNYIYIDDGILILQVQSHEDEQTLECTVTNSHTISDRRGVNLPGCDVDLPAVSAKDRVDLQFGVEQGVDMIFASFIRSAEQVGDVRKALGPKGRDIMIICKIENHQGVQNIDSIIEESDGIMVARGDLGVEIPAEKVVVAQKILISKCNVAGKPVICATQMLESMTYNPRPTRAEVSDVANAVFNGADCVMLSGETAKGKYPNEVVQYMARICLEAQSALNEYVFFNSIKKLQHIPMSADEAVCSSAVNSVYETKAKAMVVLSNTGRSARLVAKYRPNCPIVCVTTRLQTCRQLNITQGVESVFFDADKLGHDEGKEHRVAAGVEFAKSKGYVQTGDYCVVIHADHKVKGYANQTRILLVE
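0.1 nM LmPK, 0.5 mM PEP, 0.1 mM ADP; 50 mM imidazole pH 7.2, 7 mM MgCl2, 50 mM KCl; 1 h RT. Kinase-Glo luminescence readout, normalized to no-enzyme (full inhibition) and uninhibited wells.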
RE007 growth inh – less growth of the S. pombe RE007 Vpr strain; 0.21% of 360,000 active; Potency, µM (titrated, usually from 92.2 µM), inactives show top-dose activity change, negative = less growth, most hits filed as inhibitors; S. pombe RE007 Vpr strain, BacTiter-Glo ATP luminescence, 24 h; AID 651644; active = well fitted falling curve with a large enough effect; inconclusive = small, poorly fitted or top-dose-only effect; inactive = no such curve, though single readings can be large or run the other way; note: potency is the fitted concentration of half-maximal effect; % is set by controls: 0 for no effect and ±100 for the full control effect; nearly all actives have a fitted effect of over 50% in size
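Fission yeast strain RE007, carrying one chromosomally integrated HIV-1 vpr copy, was seeded at OD 0.01 in PMG+AL medium with 23 nL pinned compound. After 24 h at 30 °C and 99% humidity, viability was read by BacTiter-Glo luminescence.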
CHX counter – counter-screen hit for Shiga toxin inhibitors, cycloheximide. 12% of 300,000 active. max response, %. AID 2314. cell reporter, cycloheximide protein synthesis inhibition counterscreen; in the data active = max response mostly above about 13%, no sharp cut-off; inactive = mostly below about 14%; note: read at 38.3 µM for the half of the compounds with a filed dose; 0% is about no effect
Starred values were filed as active, the others as inactive. The entries come from a sample that favours hits as a whole. Unless noted, calls come from the whole dose curve; as a rule, active = well fitted curve in the direction sought with a large enough effect; inconclusive = small, poorly fitted or top-dose-only effect, or another doubt; inactive = no such curve, though single readings can be large; an effect the other way counts as inactive or inconclusive.

For CC(NC(=O)c1ccc(C#N)cc1)C1CC2CCC1C2 (configuration not stated) the results were Giardia FBPA inh 1%, Shiga inhibitor -10, Tb PYK inh 1%, LmPK inhibitor -3%, RE007 growth inh -27% and CHX counter 5.
Screening COCCn1c(=O)c(-c2ccc(F)cc2)nc2cnc(OCc3ccccc3)nc21 returned Giardia FBPA inh 0% and Tb PYK inh 3%.
`Cc1ccc(OCC(=O)Nc2ccccc2F)cc1` gave Tb PYK inh -9% and RE007 growth inh -24%.
COC(=O)Cc1c(C)c2ccc3c(c2oc1=O)CN(Cc1ccc(Cl)cc1)CO3 was read as Tb PYK inh -1%.
CCCCN1C(=O)c2ccc(C(=O)NC3=NCCS3)cc2C1=O was read as Giardia FBPA inh 9%, Shiga inhibitor 34, Tb PYK inh -6%, LmPK inhibitor 7%, RE007 growth inh -11% and CHX counter 20*.
Screening Cc1ccc(C(=O)N/N=C/c2cc(Br)ccc2O)cn1 returned Giardia FBPA inh -10%, Tb PYK inh 0%, LmPK inhibitor 13%, RE007 growth inh 7% and CHX counter 16*.
`CCOC(=O)C(C)/C(C)=N/NC(=O)c1cc2ccccc2cc1O` (configuration not stated) gave Giardia FBPA inh -20%, Shiga inhibitor -7, Tb PYK inh -10%, LmPK inhibitor 4%, RE007 growth inh 15% and CHX counter 1.
`C/C(=N/NC(=O)c1ccc(Br)o1)c1cccc(NC(=O)c2ccc(C)o2)c1` gave Giardia FBPA inh -7%, Shiga inhibitor 136*, Tb PYK inh inconclusive, LmPK inhibitor -4%, RE007 growth inh 1% and CHX counter 28*.
CCCCC(CC)CNC(=O)CCCCCn1c(=O)[nH]c2ccsc2c1=O (configuration not stated) was read as Tb PYK inh 0%.
For Cc1ccc(NC(=O)Nc2cnccn2)cc1 the results were Giardia FBPA inh -9%, Shiga inhibitor 72*, Tb PYK inh 3%, LmPK inhibitor 1%, RE007 growth inh -5% and CHX counter 63*.
For CSCc1c(C(=O)Nc2ccc3c(c2)OCO3)oc2ccccc12 the results were Giardia FBPA inh -10%, Shiga inhibitor 60*, Tb PYK inh -7%, LmPK inhibitor 3%, RE007 growth inh 8% and CHX counter 19*.
`O=C(O)c1ccc(-c2sc(Nc3ccccc3)n[n+]2-c2ccccc2)cc1` gave Giardia FBPA inh -24%, Shiga inhibitor 26, Tb PYK inh -5%, LmPK inhibitor 2%, RE007 growth inh 5% and CHX counter 20*.
`COc1cccc(C(=O)COc2ccc(NC(=O)c3cccs3)cc2)c1` gave Shiga inhibitor 20, Tb PYK inh 0%, LmPK inhibitor -1%, RE007 growth inh 13% and CHX counter 19*.
`Cc1nc(-c2cccc(Cl)c2)n[nH]1` gave Giardia FBPA inh -1%, Shiga inhibitor 104*, Tb PYK inh -3%, LmPK inhibitor -4%, RE007 growth inh -1% and CHX counter 23*.
For O=C(CCCc1cccs1)Nc1nc2c(s1)CCCC2 the results were Giardia FBPA inh 12%, Shiga inhibitor 30*, Tb PYK inh -14%, LmPK inhibitor -5%, RE007 growth inh -24% and CHX counter 57*.
`N/C(Cc1ccc(Cl)cc1)=N\OC(=O)CCc1ccccc1` gave Tb PYK inh -8% and RE007 growth inh -20%.
For O=c1c2cc(-c3ccccc3)sc2ncn1-n1cccc1 the results were Giardia FBPA inh 2%, Shiga inhibitor 79*, Tb PYK inh 0%, LmPK inhibitor -1%, RE007 growth inh 2% and CHX counter 39*.
Screening CCc1nc2c(OCc3cccc(OC)c3)cccn2c1N(C)C(=O)c1ccccc1F returned Tb PYK inh 1% and RE007 growth inh inconclusive.
COc1ccc(C(=O)CNc2ccccc2C#N)cc1 was read as Giardia FBPA inh 0%, Shiga inhibitor 76*, Tb PYK inh 6%, LmPK inhibitor 6%, RE007 growth inh -23% and CHX counter 28*.
For Cn1nnnc1SCC(=O)Nc1ccc2c(c1)OCO2 the results were Giardia FBPA inh -5%, Shiga inhibitor 114*, Tb PYK inh 1%, LmPK inhibitor -3%, RE007 growth inh -13% and CHX counter 26*.
`COCCCNC(=O)COc1ccc(Br)cc1Cl` gave Giardia FBPA inh 5%, Shiga inhibitor 88*, Tb PYK inh 6%, LmPK inhibitor -1%, RE007 growth inh 3% and CHX counter 38*.
For Cc1ccc2nc(/C(C#N)=C/c3cn[nH]c3-c3ccc(F)cc3)[nH]c2c1 the results were Giardia FBPA inh -4%, Shiga inhibitor 13, Tb PYK inh 0%, LmPK inhibitor -3%, RE007 growth inh 1% and CHX counter 7.
Screening O=C(COc1ccccc1F)OCc1cc(=O)n2nc(-c3cccs3)sc2n1 returned Tb PYK inh 0%.
Screening COc1ccc(C(=O)Nc2ccc(NC(=O)c3cccc(F)c3)cn2)cc1 returned Giardia FBPA inh inconclusive, Shiga inhibitor 15, Tb PYK inh -5%, LmPK inhibitor 0%, RE007 growth inh 6% and CHX counter -2.
CC(C)c1cc2c(c(O)c1O)[C@@]13CCCC(C)(C)C1CC2OC3=O (some centres not stated) was read as Giardia FBPA inh 5µM*, Shiga inhibitor -3, Tb PYK inh inconclusive, LmPK inhibitor 16µM*, RE007 growth inh -11% and CHX counter -1.
Screening COc1ccc(-c2cc(C(=O)Nc3ccc(OC)c(OC)c3)[nH]n2)c(C)c1 returned Tb PYK inh 2% and RE007 growth inh 21%.
`O=C(Nc1ccc2c(c1)OCCO2)c1cncc(Br)c1` gave Giardia FBPA inh -5%, Shiga inhibitor 58, Tb PYK inh -12%, LmPK inhibitor -28%, RE007 growth inh 10% and CHX counter 23*.
COc1ccc(-c2nc3c4ccccc4ccn3c2Cc2ccccc2)cc1OC was read as Tb PYK inh 1% and RE007 growth inh -23%.
`CCN(CC)CCN1C(=O)C(=O)/C(=C(/O)c2ccc(OC(C)C)cc2)C1c1cccs1` (configuration not stated) gave Giardia FBPA inh -3%, Shiga inhibitor 85*, Tb PYK inh -5%, LmPK inhibitor 1%, RE007 growth inh -6% and CHX counter 45*.
Screening CC(=O)Nc1ccc(NC(=O)CSc2ccc([N+](=O)[O-])cn2)cc1 returned Giardia FBPA inh 0%, Shiga inhibitor 4, Tb PYK inh -2%, LmPK inhibitor 1%, RE007 growth inh 8% and CHX counter -3.
NC(=O)C1CCN(C(=O)C2CCC(=O)N(CC3CCCCC3)C2)CC1 (configuration not stated) was read as Giardia FBPA inh 2%, Shiga inhibitor -5, Tb PYK inh -2%, LmPK inhibitor -1%, RE007 growth inh -3% and CHX counter -1.
Screening Cc1cc(C)nc(N/C(=N\S(=O)(=O)Cc2ccccc2)Nc2ccccc2Br)n1 returned Giardia FBPA inh 1%, Shiga inhibitor -15, Tb PYK inh -7%, LmPK inhibitor -1%, RE007 growth inh 4% and CHX counter -5.
Cc1cc(C(=O)CSc2nnnn2C)c(C)n1Cc1ccco1 was read as Giardia FBPA inh -6%, Shiga inhibitor 87*, Tb PYK inh 3%, LmPK inhibitor 2%, RE007 growth inh 1% and CHX counter 71*.

High-throughput results: PubChem BioAssay, National Center for Advancing Translational Sciences (NCATS)
